Compound activity as filed in PubChem BioAssay.
The list is not random: actives were taken first. Their share in the collection is about 10%.
JMJD2A Tudor inh = JMJD2A Tudor domain (human) inhibition | AID 504339 | actives 4.4% (n = 390,000) | O75164 | AlphaScreen JMJD2A-Tudor / H3K4me3 peptide binding | Potency, µM (titrated, usually from 114 µM), for inactives: top-dose activity change, negative = inhibition, usual class: inhibitors; note: % is set by controls: 0 for no effect and ±100 for the full control effect; nearly all actives have a fitted effect of over 50% in size
HP1b binding inh = inhibitors of HP1-beta chromodomain binding to methylated histone tails; AlphaScreen HP1-beta / biotin-H3K9me3 peptide binding; Potency, µM (titrated, usually from 114 µM), for the others: at the top dose activity change, negative = inhibition, actives largely listed as inhibitors; P83916; actives 0.56% (n = 390,000); note: nearly all actives have a fitted effect of over 70% in size
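HP1-beta protein (50 nM final) preincubated 30 min at room temperature with biotinylated H3(1-18)K9me3 peptide (50 nM) in PBS pH 7.4, 0.01% Tween-20, then compound added for 30 min. AlphaScreen streptavidin donor/nickel chelate acceptor beads (10 ug/mL final), 30 min dark, luminescence read.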
G9a block = G9a (human) methyltransferase inhibition. Q96KQ7. G9a H3K9 monomethylation, AlphaScreen, 2 h. Potency, µM (highest dose often 102 µM), for the others: at the top dose activity, negative = inhibition, actives largely listed as inhibitors. actives 8.8% (n = 350,000). AID 504332; note: % is set by controls: 0 for no effect and ±100 for the full control effect; nearly all actives have a fitted effect of over 75% in size
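Methyltransferase reactions run at room temperature for 2 h (20 nM enzyme, 500 nM biotin-H3K9 peptide, 20 uM SAM) after a 15 min compound preincubation; product detected by AlphaScreen beads and anti-H3K9me1 antibody.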
BAZ2B inh = BAZ2B (human) inhibition | Potency, µM (titrated, usually from 114 µM), inactives show at the highest dose activity change, negative = inhibition, usual class: inhibitors | Q9UIF8 | AlphaScreen BAZ2B-H3K14Ac peptide displacement | actives 4.4% (n = 360,000); note: % is set by controls: 0 for no effect and ±100 for the full control effect; nearly all actives have a fitted effect of over 60% in size
Target sequence (Q9UIF8 whole entry, looked up): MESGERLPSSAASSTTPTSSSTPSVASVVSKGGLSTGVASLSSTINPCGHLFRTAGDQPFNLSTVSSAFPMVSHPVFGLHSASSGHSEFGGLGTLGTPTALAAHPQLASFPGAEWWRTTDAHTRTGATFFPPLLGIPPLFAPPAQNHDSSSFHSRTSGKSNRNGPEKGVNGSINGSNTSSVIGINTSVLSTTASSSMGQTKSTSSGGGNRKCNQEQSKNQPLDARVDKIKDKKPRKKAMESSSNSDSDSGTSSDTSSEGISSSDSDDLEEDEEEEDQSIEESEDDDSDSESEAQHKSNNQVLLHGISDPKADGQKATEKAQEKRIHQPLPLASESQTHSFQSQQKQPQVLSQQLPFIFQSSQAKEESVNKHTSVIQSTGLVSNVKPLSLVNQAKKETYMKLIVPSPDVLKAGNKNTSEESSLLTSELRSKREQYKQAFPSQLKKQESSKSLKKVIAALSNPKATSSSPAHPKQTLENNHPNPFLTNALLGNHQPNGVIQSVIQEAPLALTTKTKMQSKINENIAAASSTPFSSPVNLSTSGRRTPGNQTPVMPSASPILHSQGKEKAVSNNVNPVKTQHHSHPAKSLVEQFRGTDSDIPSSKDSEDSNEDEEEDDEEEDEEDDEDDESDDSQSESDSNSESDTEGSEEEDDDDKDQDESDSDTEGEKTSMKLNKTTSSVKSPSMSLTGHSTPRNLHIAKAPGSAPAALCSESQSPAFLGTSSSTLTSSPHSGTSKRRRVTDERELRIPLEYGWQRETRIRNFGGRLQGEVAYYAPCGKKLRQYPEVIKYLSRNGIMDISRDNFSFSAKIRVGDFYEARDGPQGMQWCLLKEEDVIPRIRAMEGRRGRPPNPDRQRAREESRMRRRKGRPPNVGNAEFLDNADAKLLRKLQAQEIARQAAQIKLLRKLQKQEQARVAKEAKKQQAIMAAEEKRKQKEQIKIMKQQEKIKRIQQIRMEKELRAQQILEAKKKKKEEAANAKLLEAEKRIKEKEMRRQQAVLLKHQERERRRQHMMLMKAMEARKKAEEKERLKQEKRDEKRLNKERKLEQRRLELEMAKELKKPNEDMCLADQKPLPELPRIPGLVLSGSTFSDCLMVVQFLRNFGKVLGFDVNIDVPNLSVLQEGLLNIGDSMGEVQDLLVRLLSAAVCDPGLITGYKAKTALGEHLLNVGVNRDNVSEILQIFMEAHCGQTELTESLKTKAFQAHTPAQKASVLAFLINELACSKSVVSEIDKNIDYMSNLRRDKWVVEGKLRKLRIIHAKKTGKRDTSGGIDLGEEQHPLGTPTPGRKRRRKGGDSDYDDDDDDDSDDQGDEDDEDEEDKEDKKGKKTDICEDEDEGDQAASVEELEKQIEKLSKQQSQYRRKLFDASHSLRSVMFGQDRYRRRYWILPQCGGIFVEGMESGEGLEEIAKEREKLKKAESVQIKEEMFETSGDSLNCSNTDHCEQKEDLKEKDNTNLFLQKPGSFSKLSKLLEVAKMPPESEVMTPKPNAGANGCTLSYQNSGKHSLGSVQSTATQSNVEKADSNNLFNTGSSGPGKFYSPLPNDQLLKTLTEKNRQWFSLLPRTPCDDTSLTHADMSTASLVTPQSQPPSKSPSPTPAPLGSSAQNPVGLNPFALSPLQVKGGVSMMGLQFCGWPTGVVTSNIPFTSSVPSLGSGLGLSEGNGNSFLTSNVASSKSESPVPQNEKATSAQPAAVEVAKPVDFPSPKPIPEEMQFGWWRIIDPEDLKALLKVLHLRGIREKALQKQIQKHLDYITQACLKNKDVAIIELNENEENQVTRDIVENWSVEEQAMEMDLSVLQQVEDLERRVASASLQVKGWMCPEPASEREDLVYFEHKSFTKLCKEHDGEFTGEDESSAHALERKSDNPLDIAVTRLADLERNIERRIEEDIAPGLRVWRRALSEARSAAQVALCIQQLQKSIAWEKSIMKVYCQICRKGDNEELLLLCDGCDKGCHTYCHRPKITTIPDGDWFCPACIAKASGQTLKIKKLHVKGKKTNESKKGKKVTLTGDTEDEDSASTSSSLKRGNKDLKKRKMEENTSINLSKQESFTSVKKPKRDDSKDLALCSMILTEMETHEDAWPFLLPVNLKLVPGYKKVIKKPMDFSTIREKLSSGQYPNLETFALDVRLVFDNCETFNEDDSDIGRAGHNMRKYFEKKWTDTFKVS
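Inhibition is scored as reduced AlphaScreen emission. The BAZ2B/b-H3(5-23)K14Ac complex (50 nM each) in PBS pH 7.4, 0.01% Tween-20 meets compound (up to 110 uM) for 30 min at RT before bead addition.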
GLS inhibitor = inhibitors of human glutaminase (GLS); O94925; GLS enzymatic activity, qHTS titration; Potency, µM (top dose mostly 45.5 µM), inactives show at the highest dose activity change, negative = inhibition, actives largely listed as inhibitors; actives 0.21% (n = 410,000); note: % is set by controls: 0 for no effect and ±100 for the full control effect
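Human kidney-isoform GLS in 45 mM KH2PO4 pH 8.2, 0.02% Tween-20, with compound, started with 1mM L-Glutamine (added stock). Glutamate oxidase/HRP/Amplex red coupled fluorescence read at start and after 30 min at RT.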
Numbers without * were called inactive; ? = inconclusive; nt = no result shown; [ ] = remark or other dose. Calls come from the whole dose curve; as a rule, active = well fitted curve in the direction sought with a large enough effect; inconclusive = small, poorly fitted or top-dose-only effect, or another doubt; inactive = no such curve, though single readings can be large; an effect the other way counts as inactive or inconclusive. Potency is the fitted concentration of half-maximal effect.

SMILES | JMJD2A Tudor inh | HP1b binding inh | G9a block | BAZ2B inh | GLS inhibitor
CCOc1cc(-c2nnc(NC(=O)c3ccco3)o2)cc(OCC)c1OCC | -24% | 16% | 37%[59 µM] | 10% | 4%
COc1ccc(CN2CCc3ccc(NC(=O)CCc4ccccc4OC)cc3C2)c(O)c1 | -25% | 24% | ? | -31% | 13%
Oc1ccc(/C=N/Nc2cccc3cccnc23)c(O)c1 | ? | -11% | 5.6µM* | -10% | 26%
CCS(=O)(=O)N1CCC(C(=O)NC2CCCCC2)CC1 | -3% | 11% | 11%[12.7 µM] | -4% | 2%
CC1=CCC(C(=O)N/N=C/c2cccs2)C(c2ccc(F)cc2)C1 (stereo unspecified) | -16% | 26% | 3%[12.7 µM] | -26% | -13%
CC1(C)Cc2c(sc(NC(=O)c3ccco3)c2C(=O)O)CO1 | -16% | 16% | 23%[12.7 µM] | -2% | 2%
Cc1cc(C)nc(SCC(=O)c2ccc([N+](=O)[O-])cc2)n1 | 79µM* | -33% | ? | -36% | -6%
O=C(C1CC1)N1CCc2cc(Br)cc(S(=O)(=O)NCc3ccco3)c21 | -26% | 12% | 14%[59 µM] | -27% | 5%
CCC1(c2ccc(F)cc2)NC(=O)N(CC(=O)c2cc(C)n(C3CC3)c2C)C1=O (stereo unspecified) | -35% | -25% | 50µM* | -39% | -1%
O=C(CNCc1ccco1)Nc1ccc(Oc2ccccc2)cc1 | 18µM* | 7% | 14µM* | 50µM* | -6%
Cn1cccc1Cc1nnc(SCC(=O)NCc2ccccc2)n1-c1ccc(F)cc1 | -34% | 17% | 50µM* | ? | -2%
Cn1nc(C(=O)N2CCN(c3ccccc3F)CC2)c2c1-c1ccccc1SC2 | 20µM* | -20% | 14µM* | 13µM* | 7%
COc1cc(C(=O)NC(=S)N2CCCCCC2)cc(OC)c1OC | -10% | 13% | -3% | -21% | -9%
COc1ccc(S(=O)(=O)N2CCN(C(=O)c3c(-c4ccccc4)noc3C)CC2)cc1 | -16% | 19% | -5% | -1% | 2%
COc1ccc(/C=C/C(=O)Nc2ccc3nc4n(c(=O)c3c2)CCCC4)cc1OC | -4% | 41% | -8% | 14% | -5%
C#CCOCCOCCOCCNc1nc(N2CCN(C(=O)C([C@@H](C)O)n3cc([C@@H](N)CCCCN)nn3)CC2)nc(N2CCN(C(=O)[C@H](CC(N)=O)n3cc(C(N)[C@@H](C)CC)nn3)CC2)n1 (stereo partly specified) | ? | 32% | nt | nt | -5%
O=C(c1ccc2c(c1)OCO2)N(Cc1ccco1)C1(C(=O)NC2CCCCC2)CCCCC1 | -22% | -10% | 79µM* | -6% | 9%
Cc1ccc(OCC(=O)OCc2cc(=O)n3ccsc3n2)cc1C | 5% | 28% | 4%[59 µM] | 1% | 5%
CC(C)n1c(=O)[nH]c2ccccc21 | -13% | 19% | 8% | -6% | 2%
O=C(Nc1nccs1)c1ccc(-c2cccc([N+](=O)[O-])c2)o1 | 56µM* | ? | -5%[59 µM] | -29% | -1%
O=C(Nc1c(C(=O)O)[nH]c2ccccc12)c1cccc(C(F)(F)F)c1 | -25% | ? | ? | -29% | 3%
OCCN1CCN(c2nc(NCc3ccco3)c3ccccc3n2)CC1 | ? | 5% | -8%[59 µM] | -9% | -6%
O=C(NCCCN1CCN(c2ccccc2F)CC1)c1ccc2nc(Cc3ccccc3)oc2c1 | -34% | 13%[57 µM] | -32%[59 µM] | -33% | -2%
COC(=O)[C@@]1(Cc2ccc(F)cc2)[C@H]2c3cc(C(=O)N4CCCC4)n(CCO)c3C[C@H]2CN1C(=O)c1ccccc1 | -23% | 6% | ? | ? | 14%
Cc1ccc(CN(C)C(=O)C2CCCN2C(=O)c2cccs2)o1 (stereo unspecified) | -20% | -3% | 45µM* | -23% | 4%
SMILES | JMJD2A Tudor inh | HP1b binding inh | G9a block | BAZ2B inh | GLS inhibitor
COc1ccc(Cl)cc1NC(=S)NCc1ccc(S(N)(=O)=O)cc1 | -2% | 34% | 13%[59 µM] | -6% | 9%
O=C(NCCCl)C1Cc2c(ccc3ccccc23)O1 (stereo unspecified) | -6% | 36% | 40µM* | -28% | -8%
Cc1nn(CC(=O)O)c(C)c1Cl | -15% | 25% | -31% | -36% | -7%
Cc1cc(Br)ccc1OCCN1CCCC1 | 25µM* | ? | nt | ? | 8%
Nc1nonc1C(=O)NC(c1ccccc1)c1ccccc1 | -9% | 32% | 21%[59 µM] | 2% | -1%
Cn1cc(C(=O)c2ccccc2)cc1-c1nc2ccccc2n1C | -34% | -7% | 50µM* | -39% | 3%
COC(=O)c1c(NC(=O)c2nc(SCc3ccc(C)cc3)ncc2Cl)sc2c1CCCC2 | -15% | 27% | -30%[59 µM] | -7% | 0%
CCOc1ccc(N2C(=O)CS/C2=C(\C(Cl)=C(Cl)Cl)[N+](=O)[O-])cc1 | 5µM* | -65% | 32µM* | 50µM* | 19%
C=CCNC(=S)NCc1cccnc1 | -8% | 20% | 0%[59 µM] | 10% | 5%
Cc1cccnc1NC(=O)Nc1cccc2ccccc12 | -15% | 10% | 7.1µM* | -2% | -6%
COc1ccc(C=C2NC(=S)NC2=O)cc1 | -30% | -6% | nt | nt | 1%
CC(COc1cccc2ccccc12)CN1CCN(C)CC1 (stereo unspecified) | -19% | 19% | 45µM* | 4% | -6%
CCC(CC)NC(=O)c1cc2c(C)nn(Cc3ccccc3Cl)c2s1 | -21% | 40% | -12%[59 µM] | 8% | -6%
CC(C)(C)C1CCc2c(sc(NC(=O)c3cc4ccccc4c(=O)o3)c2C(N)=O)C1 (stereo unspecified) | -3% | 8% | 10µM* | 4%[57.1 µM] | -6%
CC(OC(=O)C1CCN(S(=O)(=O)c2ccc(C(C)(C)C)cc2)CC1)C(=O)N1CCOCC1 (stereo unspecified) | -9% | 7% | 18µM* | 5% | 2%
N#Cc1c(NC(=S)NC(=O)C2CCCC2)sc2c1CCCCC2 | -28% | -19% | 35µM* | -1% | 4%
CCOc1ccccc1-n1nnnc1SCC(=O)NC(=O)Cc1ccccc1 | -29% | 20% | 10µM* | 0% | 9%
C=CCN(C(=O)CNC(=O)c1ccco1)C(C(=O)NC1CCCC1)c1cccs1 (stereo unspecified) | 3% | 50% | 7% | -3% | -2%
COC(=O)c1cccc(-n2sc3ccccc3c2=O)c1 | 14µM* | -28% | 8%[0.501 µM] | 6.3µM* | 11µM*
CCN1CCN(c2ccc([N+](=O)[O-])cc2S(=O)(=O)N2CCOCC2)CC1 | -3% | 39% | -12% | -15% | -2%
CCN(C[C@H]1N[C@@](CC)(C(=O)OC)[C@H]2C(=O)N(C)C(=O)[C@@H]12)S(=O)(=O)c1ccc(F)cc1 | -8% | 21% | nt | nt | 14%
Cc1cc(C)c(-c2nc3ccccc3s2)[nH]1 | -21% | -2% | 50µM* | -23% | 10%
O=[N+]([O-])c1ccc2nc(SCc3ccccc3Cl)sc2c1 | ? | -10% | ? | -38% | -1%
COc1cc(C(CCN2CCCCC2)c2c(OC)cc(OC)c3c2OC(=O)CC3c2ccc(N(C)C)cc2)cc(OC)c1OC (stereo unspecified) | 40µM* | ? | nt | nt | nt
CCOc1ccc(S(=O)(=O)N2CCN(C(=O)CCOc3ccccc3C)CC2)cc1 | -2% | 26% | 13µM* | 8% | 1%
